{"source": "PubChem BioAssay (Tox21)", "note": "Records with an inconclusive call do not appear. Entries that show only a call come without a potency. The source made the active and inactive calls. The call rests on the fitted dose curve. Potency means the concentration at half of the fitted maximal effect.", "data": [{"biological_target": "Acetylcholinesterase (Homo sapiens) (UniProt P22303)", "sequence (P22303 whole entry, looked up)": "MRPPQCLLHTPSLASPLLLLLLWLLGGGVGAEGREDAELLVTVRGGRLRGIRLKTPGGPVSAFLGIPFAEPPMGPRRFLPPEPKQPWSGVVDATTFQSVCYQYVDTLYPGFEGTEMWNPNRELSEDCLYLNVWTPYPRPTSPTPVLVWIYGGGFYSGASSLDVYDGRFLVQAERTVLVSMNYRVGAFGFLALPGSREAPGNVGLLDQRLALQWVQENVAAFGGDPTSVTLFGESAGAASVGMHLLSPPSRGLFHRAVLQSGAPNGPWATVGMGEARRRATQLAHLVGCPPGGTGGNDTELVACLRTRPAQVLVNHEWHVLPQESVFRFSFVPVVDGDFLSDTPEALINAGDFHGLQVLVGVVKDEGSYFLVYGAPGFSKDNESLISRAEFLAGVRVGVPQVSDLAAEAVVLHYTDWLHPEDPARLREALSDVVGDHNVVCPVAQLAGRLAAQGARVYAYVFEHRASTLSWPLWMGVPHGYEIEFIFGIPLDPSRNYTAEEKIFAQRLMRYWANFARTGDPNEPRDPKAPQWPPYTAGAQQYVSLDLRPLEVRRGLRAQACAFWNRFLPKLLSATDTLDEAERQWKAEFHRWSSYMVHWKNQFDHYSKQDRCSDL", "assay": "Acetylcholinesterase (AChE) small molecule antagonists: colormetric cell-based qHTS assay (AID 1347395); further: nearly all actives have a fitted effect of over 30% in size", "details": "SH-SY5Y cells AChE activity, colorimetric (Ellman); series mostly up to 115 µM", "in_short": "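Colorimetric readout: DTNB quantifies thiocholine from acetylthiocholine hydrolysed by endogenous AChE of SH-SY5Y cells (2,000/well, plated overnight). Compound pretreatment 30 min, substrate incubation 90 min, both 37 C.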", "values": [{"smiles": "O=C1OC2(c3ccc(O)cc3Oc3cc(O)ccc32)c2ccc(N=C=S)cc21", "Potency": "inactive"}, {"smiles": "CC1(C)O[C@@H]2C[C@H]3[C@@H]4CCC5=CC(=O)C=C[C@]5(C)[C@@]4(F)[C@@H](O)C[C@]3(C)[C@]2(C(=O)CO)O1", "Potency": "inactive"}, {"smiles": "CCCCCCc1ccc(-c2ccc(C#N)cc2)cc1", "Potency": "inactive"}, {"smiles": "OC[C@H]1O[C@H](O[C@H]2O[C@H](CO)[C@@H](O)[C@H](O)[C@H]2O)[C@H](O)[C@@H](O)[C@@H]1O", "Potency": "inactive"}, {"smiles": "CCOC(=O)C(C#N)=C(c1ccccc1)c1ccccc1", "Potency": "inactive"}, {"smiles": "S=C([S-])NCCNC(=S)[S-].S=C([S-])NCCNC(=S)[S-].[Mn+2].[Zn+2]", "Potency": "30.9 µM (active)"}, {"smiles": "Cc1nc2ccccc2s1", "Potency": "inactive"}, {"smiles": "c1cc(C(c2ccc(OCC3CO3)cc2)c2ccc(OCC3CO3)cc2)ccc1OCC1CO1", "note": "(stereo not given)", "Potency": "inactive"}, {"smiles": "CC1(C)C(=O)N(Br)C(=O)N1Br", "Potency": "inactive"}, {"smiles": "CCCCCCCCCCCCC(=O)O", "Potency": "inactive"}, {"smiles": "C=CCOC(=O)CCCCCCCC", "Potency": "inactive"}, {"smiles": "CCNc1cccc(C)c1", "Potency": "inactive"}, {"smiles": "Cc1cc(N)n(-c2ccccc2)n1", "Potency": "inactive"}, {"smiles": "FC(F)(F)C(Cl)Br", "note": "(stereo not given)", "Potency": "inactive"}, {"smiles": "CCOC(=O)c1ccc(I)cc1", "Potency": "inactive"}, {"smiles": "COc1c(Cl)ccc(Cl)c1C(=O)O", "Potency": "inactive"}, {"smiles": "CCCCCCCC/C=C\\CCCCCCCC(=O)OC[C@@H](O)[C@H]1OC[C@H](O)[C@H]1O", "Potency": "inactive"}, {"smiles": "O=C(/C=C/c1ccc([N+](=O)[O-])cc1)c1ccccc1", "Potency": "inactive"}, {"smiles": "CC(=O)C(=O)CC(C)C", "Potency": "inactive"}, {"smiles": "CCCCCCCCCCCCCC[N+](C)(C)C", "Potency": "inactive"}]}]}
